# According to PubChem BioAssay AID624046 (National Center for Advancing Translational Sciences (NCATS), 2012):
# Results filed as inconclusive are left out. The source made the active and inactive calls. The call rests on the fitted dose curve; in most records, active means well fitted inhibition curve with a large enough effect; inconclusive means small, poorly fitted or top-dose-only effect; inactive means flat fitted curve, though single readings scatter.
# Biological target: Dual specificity tyrosine-phosphorylation-regulated kinase 1B (Homo sapiens) (UniProt Q9Y463)
# Assay: Reaction Biology data for inhibitors of DYRK1B: Probe SAR
# Conditions: Reaction Biology DYRK1B kinase assay, 10 uM ATP; series mostly up to 10 µM; activity change, negative = inhibition: at the top concentration
# From the text: Alternative splicing of pre-mRNAs plays a major role in the regulation of eukaryotic gene expression. Alternative splicing is now thought to be one of the primary reasons for the complexity of higher organisms leading to an average of three protein isoforms per gene. Aberrant splicing can lead to a number of diseases and is known to play a role in rare genetic diseases such as progeria syndrome. Hutchinson-Gilford Progeria Syndrome (HGPS) is a pediatric premature aging disease caused by a spontaneous mutation in the lamin A/C (LMNA) gene due to a single point mutation in the lamin A gene effecting 1 in 4 million people. To identify both specific splicing modulators of the lamin A gene as well as general splicing modulators, a cell-based HTS assay was developed using a minigene reporter system (AIDs, 1459 & 1487). […] This AID summarizes the characterization of lead compounds in Dyrk1b. NIH Molecular Libraries Probe Production Centers Network [MLPCN] NIH Chemical Genomics Center [NCGC] MLPCN Grant: MH084827 Assay Submitter (PI): Tom Misteli
# Compound IC50s were determined at Reaction Biology (http://www.reactionbiology.com) with ten concentration points starting at 10 uM in the assay using a 3-fold dilution series. The control compound staurosporine was also tested in the 10-dose IC50 mode with the same 3-fold serial dilution, again starting at 10 uM. All kinase reactions were performed using 10 uM ATP in the assay. 100% activity was taken from kinase reactions with DMSO alone (the vehicle used for compound stock solutions).
# Dual specificity tyrosine-phosphorylation-regulated kinase 1B (Homo sapiens), sequence (Q9Y463 whole entry, looked up): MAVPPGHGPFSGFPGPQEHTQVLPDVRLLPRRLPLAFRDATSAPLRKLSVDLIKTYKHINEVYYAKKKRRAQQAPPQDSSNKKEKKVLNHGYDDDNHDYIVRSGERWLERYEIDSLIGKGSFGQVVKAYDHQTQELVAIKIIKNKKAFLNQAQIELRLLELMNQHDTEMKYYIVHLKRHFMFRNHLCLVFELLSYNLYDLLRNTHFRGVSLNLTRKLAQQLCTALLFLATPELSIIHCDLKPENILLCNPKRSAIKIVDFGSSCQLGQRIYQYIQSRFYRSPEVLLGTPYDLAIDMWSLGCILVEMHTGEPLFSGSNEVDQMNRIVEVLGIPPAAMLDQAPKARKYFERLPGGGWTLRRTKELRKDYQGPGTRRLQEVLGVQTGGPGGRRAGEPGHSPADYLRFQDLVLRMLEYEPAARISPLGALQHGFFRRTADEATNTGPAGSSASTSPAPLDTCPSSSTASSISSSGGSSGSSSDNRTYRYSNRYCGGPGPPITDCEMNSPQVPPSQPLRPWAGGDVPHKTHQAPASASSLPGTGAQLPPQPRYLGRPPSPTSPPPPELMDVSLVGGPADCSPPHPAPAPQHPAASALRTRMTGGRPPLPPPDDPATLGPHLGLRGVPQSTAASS
Structure (SMILES),"activity change, negative = inhibition",Potency
COc1cccc(-c2ccnc(NCc3ccc(Cl)c(Cl)c3)n2)c1,-45.4% (inactive),
COc1ccc(-c2ccnc(NCc3ccc(Cl)c(Cl)c3)n2)cc1OC,-27.3% (inactive),
COc1ccc(-c2ccnc(NCc3ccc(Cl)c(Cl)c3)n2)cc1,,411 nM (active)
O=[N+]([O-])c1cc(Nc2nccc(-c3ccc4c(c3)OCO4)n2)cc(C(F)(F)F)c1,,27 nM (active)
Clc1ccc(CNc2nccc(-c3ccc4c(c3)OCCO4)n2)cc1Cl,,54.8 nM (active)
Clc1ccc(CNc2nccc(-c3ccc4[nH]ncc4c3)n2)cc1Cl,,125 nM (active)
Clc1ccc(CNc2ccnc(-c3ccc4[nH]ncc4c3)n2)cc1Cl,,514 nM (active)
Clc1ccc(CNc2nccc(-c3ccc4cn[nH]c4c3)n2)cc1Cl,,599 nM (active)
Cc1nc(CN(C)c2ncnc3ccc(-c4ccc5[nH]ncc5c4)cc23)cs1,,89.5 nM (active)
Clc1cc(Cl)cc(CNc2ncncc2-c2ccc3c(c2)OCO3)c1,,1160 nM (active)
c1cncc(CNc2nccc(-c3ccc4c(c3)OCO4)n2)c1,,12 nM (active)
Brc1ccc(CNc2nccc(-c3ccc4c(c3)OCO4)n2)cc1Br,,112 nM (active)
c1cncc(CNc2ccnc(-c3ccc4cn[nH]c4c3)n2)c1,,829 nM (active)
Cc1nc(CNc2ncnc3ccc(-c4ccc5c(c4)OCO5)cc23)cs1,,176 nM (active)
c1cncc(CNc2nccc(-c3ccc4[nH]ncc4c3)n2)c1,,92.9 nM (active)
c1cc(-c2ccc3c(c2)OCO3)nc(Nc2ccc3c(c2)OCO3)n1,,41.9 nM (active)

Structure (SMILES),"activity change, negative = inhibition",Potency
FC(F)(F)c1cccc(Nc2nccc(-c3ccc4c(c3)OCO4)n2)c1,,18.1 nM (active)
c1nc(NCC2CCCO2)c2cc(-c3ccc4c(c3)OCO4)ccc2n1 (stereo unspecified),,141 nM (active)
COc1ccc(-c2ccnc(NCc3ccc(Cl)cc3)n2)cc1,,871 nM (active)
Clc1ccc(CNc2ncncc2-c2ccc3c(c2)OCO3)cc1Cl,-48.5% (inactive),
Cc1nc(CN(C)c2ncnc3ccc(-c4ccc5c(c4)OCO5)cc23)cs1,,16.4 nM (active)
Cc1c(-c2ccnc(NCc3ccc(Cl)cc3)n2)sc(=O)n1C,,51.6 nM (active)
Clc1ccc(CNc2nccc(-c3ccc4c(c3)OCO4)n2)cc1Cl,,37.8 nM (active)
Clc1ccc(Nc2nccc(-c3ccc4c(c3)OCO4)n2)cc1,,884 nM (active)
Clc1cc(Cl)cc(CNc2nccc(-c3ccc4c(c3)OCO4)n2)c1,,7.1 nM (active)
Cc1c(-c2ccnc(NCc3cccnc3)n2)sc(=O)n1C,,31.1 nM (active)
c1cncc(CNc2ncncc2-c2ccc3c(c2)OCO3)c1,-43.5% (inactive),
Brc1cc(Br)cc(CNc2nccc(-c3ccc4c(c3)OCO4)n2)c1,,18.2 nM (active)
COc1cccc(-c2ccnc(NCc3ccc(Cl)cc3)n2)c1,,6780 nM (active)
c1cncc(CNc2ccnc(-c3ccc4[nH]ncc4c3)n2)c1,,178 nM (active)
FC(F)(F)c1cc(Br)cc(Nc2nccc(-c3ccc4c(c3)OCO4)n2)c1,,137 nM (active)
